Results reported in article PMC7862700, “An all-to-all approach to the identification of sequence-specific readers for epigenetic DNA modifications on cytosine”.

What was measured:
Experiment in all cases: DAPPL (digital affinity profiling via proximity ligation, sequencing); 10 mM Tris-HCl pH 7.5, 50 mM NaCl, 1 mM DTT, 4% glycerol, room temperature, 30 min; GST-TFs on glutathione beads, 16-mer random dsDNA library, 0.1% formaldehyde crosslink after washing; high values mean tight binding
Details in all cases: protein: recombinant; tags: N-terminal GST; dsDNA, one strand shown
[1] = molecular target: T1, SPIC (Homo sapiens, UniProt Q8N5J4 1-248)
T1 sequence: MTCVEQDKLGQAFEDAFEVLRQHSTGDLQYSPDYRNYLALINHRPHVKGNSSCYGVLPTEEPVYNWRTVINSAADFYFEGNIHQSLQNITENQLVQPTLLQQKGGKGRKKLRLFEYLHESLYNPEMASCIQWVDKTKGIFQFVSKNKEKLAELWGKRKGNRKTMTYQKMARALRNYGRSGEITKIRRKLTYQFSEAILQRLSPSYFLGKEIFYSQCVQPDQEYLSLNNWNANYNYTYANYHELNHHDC
Outline: (§1)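 In yeast, human transcription factors were expressed with a GST fusion, then pulled down on glutathione beads and given DNA barcodes. Pooled with a tag-only sample, they were exposed to 200 nmole of a 16-mer random double-stranded DNA library (Tris/NaCl/DTT/glycerol buffer, room temperature, 30 min), washed, crosslinked with 0.1% formaldehyde, proximity-ligated using BsaI/T4 ligase for 1 h at 37 °C, PCR-amplified and read on an Illumina NextSeq500. Each hexamer's frequency of reads for a factor, divided by the matching frequency for the tag-only sample, gives the binding signal.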

[2] = molecular target: T2, ERF (Homo sapiens, UniProt P50548 1-548)
T2 sequence: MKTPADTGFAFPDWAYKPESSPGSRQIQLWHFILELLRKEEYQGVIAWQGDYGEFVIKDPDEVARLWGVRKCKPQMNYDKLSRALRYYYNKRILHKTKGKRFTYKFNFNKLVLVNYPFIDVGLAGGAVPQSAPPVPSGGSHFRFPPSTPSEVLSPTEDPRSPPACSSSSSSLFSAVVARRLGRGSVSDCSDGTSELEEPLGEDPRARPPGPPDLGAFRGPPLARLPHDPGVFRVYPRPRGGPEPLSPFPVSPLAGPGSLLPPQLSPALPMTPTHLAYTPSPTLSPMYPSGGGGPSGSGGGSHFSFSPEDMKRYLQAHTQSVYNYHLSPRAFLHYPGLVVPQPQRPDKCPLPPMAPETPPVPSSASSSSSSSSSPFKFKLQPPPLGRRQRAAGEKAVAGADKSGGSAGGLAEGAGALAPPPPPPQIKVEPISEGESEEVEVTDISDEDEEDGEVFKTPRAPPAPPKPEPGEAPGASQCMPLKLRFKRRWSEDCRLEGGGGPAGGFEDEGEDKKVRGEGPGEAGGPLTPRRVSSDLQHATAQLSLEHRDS
Outline: as §1

[3] = molecular target: T3, EHF (Homo sapiens, UniProt Q9NZC4 1-300)
T3 sequence: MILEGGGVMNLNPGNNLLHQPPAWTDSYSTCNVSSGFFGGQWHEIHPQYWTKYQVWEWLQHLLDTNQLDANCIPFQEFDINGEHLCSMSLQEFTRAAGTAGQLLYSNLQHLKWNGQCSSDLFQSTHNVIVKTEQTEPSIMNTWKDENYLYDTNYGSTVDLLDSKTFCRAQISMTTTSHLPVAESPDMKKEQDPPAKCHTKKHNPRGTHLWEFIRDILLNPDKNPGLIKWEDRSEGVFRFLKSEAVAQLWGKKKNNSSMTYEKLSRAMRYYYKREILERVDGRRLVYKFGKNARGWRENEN
Outline: as §1

[4] = molecular target: SPIB (Homo sapiens, UniProt Q01892 1-262)
Chain of SPIB (Q01892 whole entry): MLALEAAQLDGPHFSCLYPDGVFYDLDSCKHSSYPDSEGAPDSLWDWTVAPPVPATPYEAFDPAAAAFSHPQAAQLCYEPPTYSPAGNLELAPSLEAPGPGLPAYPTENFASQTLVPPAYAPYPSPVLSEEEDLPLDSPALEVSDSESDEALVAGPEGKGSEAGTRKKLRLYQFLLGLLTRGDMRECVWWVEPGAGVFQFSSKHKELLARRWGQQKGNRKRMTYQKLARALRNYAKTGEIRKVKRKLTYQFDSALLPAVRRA
Outline: as §1

[5] = molecular target: T4, ELK3 (Homo sapiens, UniProt P41970 1-407)
T4 sequence: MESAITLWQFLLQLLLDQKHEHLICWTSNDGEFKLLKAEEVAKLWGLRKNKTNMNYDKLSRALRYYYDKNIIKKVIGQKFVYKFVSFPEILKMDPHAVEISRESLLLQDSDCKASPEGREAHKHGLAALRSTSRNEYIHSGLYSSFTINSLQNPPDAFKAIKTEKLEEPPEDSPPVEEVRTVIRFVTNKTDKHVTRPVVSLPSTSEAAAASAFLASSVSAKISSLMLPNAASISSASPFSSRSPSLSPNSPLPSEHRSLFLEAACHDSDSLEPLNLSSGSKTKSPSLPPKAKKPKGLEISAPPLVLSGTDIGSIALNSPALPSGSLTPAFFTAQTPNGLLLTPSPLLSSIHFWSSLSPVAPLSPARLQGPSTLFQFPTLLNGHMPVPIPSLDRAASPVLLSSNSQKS
Outline: as §1

[6] = molecular target: T5, ELK4 (Homo sapiens, UniProt P28324-2 1-405)
T5 sequence: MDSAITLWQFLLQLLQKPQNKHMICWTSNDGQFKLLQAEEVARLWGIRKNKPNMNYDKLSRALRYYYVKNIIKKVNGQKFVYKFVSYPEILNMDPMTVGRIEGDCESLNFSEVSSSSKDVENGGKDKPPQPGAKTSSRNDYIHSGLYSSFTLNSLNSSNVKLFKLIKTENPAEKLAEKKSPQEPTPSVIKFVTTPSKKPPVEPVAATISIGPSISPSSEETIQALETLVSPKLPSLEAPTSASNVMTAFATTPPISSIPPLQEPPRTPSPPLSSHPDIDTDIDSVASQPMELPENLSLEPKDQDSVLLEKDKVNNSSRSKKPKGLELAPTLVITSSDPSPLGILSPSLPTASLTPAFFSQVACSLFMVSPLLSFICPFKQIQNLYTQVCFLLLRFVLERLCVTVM
Outline: as §1

[7] = molecular target: T6, ETV2 (Homo sapiens, UniProt O00321 1-342)
T6 sequence: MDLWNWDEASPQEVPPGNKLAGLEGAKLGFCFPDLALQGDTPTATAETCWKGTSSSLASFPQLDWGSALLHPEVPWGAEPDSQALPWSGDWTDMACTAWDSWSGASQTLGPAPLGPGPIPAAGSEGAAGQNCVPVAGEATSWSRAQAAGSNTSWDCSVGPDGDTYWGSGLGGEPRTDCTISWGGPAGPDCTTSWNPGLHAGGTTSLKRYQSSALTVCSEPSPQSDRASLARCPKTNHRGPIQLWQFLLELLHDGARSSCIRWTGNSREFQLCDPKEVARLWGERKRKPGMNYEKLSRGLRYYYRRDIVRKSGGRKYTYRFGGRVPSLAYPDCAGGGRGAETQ
Outline: as §1

[8] = molecular target: T7, SPDEF (Homo sapiens, UniProt O95238 1-335)
T7 sequence: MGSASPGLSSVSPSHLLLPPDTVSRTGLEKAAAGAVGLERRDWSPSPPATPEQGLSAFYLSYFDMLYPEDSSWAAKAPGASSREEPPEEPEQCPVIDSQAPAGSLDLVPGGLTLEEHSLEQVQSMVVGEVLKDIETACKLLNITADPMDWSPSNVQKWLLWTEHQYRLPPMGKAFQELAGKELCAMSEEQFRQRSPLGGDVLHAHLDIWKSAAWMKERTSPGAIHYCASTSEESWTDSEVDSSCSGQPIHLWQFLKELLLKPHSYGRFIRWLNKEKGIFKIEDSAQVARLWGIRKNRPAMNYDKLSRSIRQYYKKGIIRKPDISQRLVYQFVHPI
Outline: as §1

[9] = molecular target: T8, ETV7 (Homo sapiens, UniProt Q9Y603 1-341)
T8 sequence: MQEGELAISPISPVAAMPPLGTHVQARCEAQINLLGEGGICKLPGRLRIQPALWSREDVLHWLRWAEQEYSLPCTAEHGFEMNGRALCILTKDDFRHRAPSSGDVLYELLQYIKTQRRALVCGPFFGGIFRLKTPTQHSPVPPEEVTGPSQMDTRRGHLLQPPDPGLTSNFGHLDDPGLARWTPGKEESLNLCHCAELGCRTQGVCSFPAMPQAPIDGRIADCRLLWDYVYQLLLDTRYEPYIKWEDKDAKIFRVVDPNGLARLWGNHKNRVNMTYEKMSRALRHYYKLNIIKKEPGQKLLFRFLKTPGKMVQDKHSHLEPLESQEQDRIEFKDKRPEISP
Outline: as §1

[10] = molecular target: T9, ETV3 (Homo sapiens, UniProt P41162-2 1-143)
T9 sequence: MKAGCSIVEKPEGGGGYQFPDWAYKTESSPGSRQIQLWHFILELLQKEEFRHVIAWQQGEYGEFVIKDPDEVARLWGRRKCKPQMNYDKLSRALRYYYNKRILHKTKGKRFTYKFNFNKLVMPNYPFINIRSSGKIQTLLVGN
Outline: as §1

Sequence: AGCACG
- binding signal [1]: 1.02 fold enrichment (6-mer frequency, TF over GST control)
- binding signal [2]: 1.01 fold enrichment (6-mer frequency, TF over GST control)

Sequence: CGCGCA
- binding signal [3]: 1.07 fold enrichment (6-mer frequency, TF over GST control)
- binding signal [4]: 1.04 fold enrichment (6-mer frequency, TF over GST control)
- binding signal [5]: 1.01 fold enrichment (6-mer frequency, TF over GST control)
- binding signal [1]: 1.01 fold enrichment (6-mer frequency, TF over GST control)
- binding signal [6]: 1.13 fold enrichment (6-mer frequency, TF over GST control)
- binding signal [7]: 1.02 fold enrichment (6-mer frequency, TF over GST control)

Sequence: CGACAG
- binding signal [1]: 1.01 fold enrichment (6-mer frequency, TF over GST control)
- binding signal [6]: 1.03 fold enrichment (6-mer frequency, TF over GST control)
- binding signal [7]: 1.07 fold enrichment (6-mer frequency, TF over GST control)
- binding signal [2]: 1.07 fold enrichment (6-mer frequency, TF over GST control)
- binding signal [8]: 1.01 fold enrichment (6-mer frequency, TF over GST control)
- binding signal [9]: 1.08 fold enrichment (6-mer frequency, TF over GST control)

Sequence: CGCAAT
- binding signal [1]: 1.01 fold enrichment (6-mer frequency, TF over GST control)
- binding signal [7]: 1.04 fold enrichment (6-mer frequency, TF over GST control)
- binding signal [10]: 1.01 fold enrichment (6-mer frequency, TF over GST control)
